The record followed here is PubChem BioAssay AID1734 (Vanderbilt High Throughput Screening Facility, 2009).

Calls of active or inactive are those of the source. No rule for the calls is given here.

Solute carrier family 12 member 5 (Homo sapiens), sequence (Q9H2X9 whole entry, looked up): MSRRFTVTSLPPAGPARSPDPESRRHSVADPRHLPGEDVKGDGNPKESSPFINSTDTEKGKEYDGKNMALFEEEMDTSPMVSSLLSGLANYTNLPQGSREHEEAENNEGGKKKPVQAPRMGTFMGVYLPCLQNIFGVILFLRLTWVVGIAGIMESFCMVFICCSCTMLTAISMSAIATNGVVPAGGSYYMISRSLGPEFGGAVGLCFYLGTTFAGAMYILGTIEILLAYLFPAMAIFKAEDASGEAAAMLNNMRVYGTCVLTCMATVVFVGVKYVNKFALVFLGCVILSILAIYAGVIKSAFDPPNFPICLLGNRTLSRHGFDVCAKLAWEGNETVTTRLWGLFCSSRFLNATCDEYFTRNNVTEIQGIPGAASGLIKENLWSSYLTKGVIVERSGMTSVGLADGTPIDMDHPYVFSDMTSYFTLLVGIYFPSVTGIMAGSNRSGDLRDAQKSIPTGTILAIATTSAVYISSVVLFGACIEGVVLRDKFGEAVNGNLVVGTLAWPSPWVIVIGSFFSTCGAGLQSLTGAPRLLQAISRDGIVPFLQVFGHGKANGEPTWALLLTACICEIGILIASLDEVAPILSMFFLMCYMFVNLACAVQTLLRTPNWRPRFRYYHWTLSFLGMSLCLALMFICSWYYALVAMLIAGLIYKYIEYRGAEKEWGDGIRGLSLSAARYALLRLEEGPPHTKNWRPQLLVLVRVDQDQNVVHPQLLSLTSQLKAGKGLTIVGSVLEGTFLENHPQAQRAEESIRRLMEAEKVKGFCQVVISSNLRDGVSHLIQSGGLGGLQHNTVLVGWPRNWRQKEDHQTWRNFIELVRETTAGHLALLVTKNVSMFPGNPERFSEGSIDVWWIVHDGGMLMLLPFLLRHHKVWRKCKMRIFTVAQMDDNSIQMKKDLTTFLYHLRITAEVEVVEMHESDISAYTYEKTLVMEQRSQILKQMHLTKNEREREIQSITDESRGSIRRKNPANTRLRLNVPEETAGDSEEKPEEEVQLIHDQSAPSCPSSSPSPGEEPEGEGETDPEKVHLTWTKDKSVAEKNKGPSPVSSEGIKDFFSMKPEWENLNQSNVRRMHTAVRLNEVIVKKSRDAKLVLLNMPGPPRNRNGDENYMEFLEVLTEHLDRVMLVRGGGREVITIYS

Test system in one assay: not listed separately
As to the kind of experiment: KCC2 and NKCC1 inhibition by rubidium flux, cell-based, NKCC1 counter-screen (AID 1734). To be noted: KCC2-expressing cells, NKCC1 counter-screen, at 50 µM. For orientation: A counterscreen serves to expose hits that act by an unwanted route or on another target.
In turn, `O=C(/C=C/c1ccccc1)Nc1scc(-c2ccccc2)c1C(=O)O` yielded an inhibition of 72.8%.
Same read-out and setting: in the case of `O=C(CN1C(=O)NC2(CCCC2)C1=O)Nc1nc(-c2ccc(F)cc2)cs1` it was 43.6%; in that of `Cc1nc(CC(=O)Nc2nc(-c3ccccc3)cs2)cs1`, 38.1%.
Same read-out and setting: for `O=C(NCCOc1ccccc1F)c1ccccc1SCc1ccc(F)cc1` the value was 45.8%.
Turning to `CC1Cc2ccccc2N1C(=O)c1ccc(N2CCCC2)c([N+](=O)[O-])c1` (centres undefined), the inhibition was 48.5%.
Same read-out and setting: for `Cc1cnc(NC(=O)CSc2nnc(Cc3ccccc3)o2)s1` the value was 16.8%; for `CN(Cc1ccccc1)S(=O)(=O)c1ccc(Cl)c(C(=O)NCCc2ccccn2)c1`, 53.4%.
Same read-out and setting: for `O=C(CCS(=O)(=O)Cc1ccccc1)Nc1nc2c(s1)CCCC2` the value was 37.1%; for `Cc1ccc(NC(=O)c2ccccc2NS(=O)(=O)c2ccc(Cl)s2)cc1`, 68.4%.
In turn, `O=C(OCC(=O)N1CCN(C(=O)c2ccco2)CC1)c1sc2ccccc2c1Cl` had an inhibition of 55.4%.
On the same count and under the same terms, for `CCOc1ccc(N2C(=O)C3Sc4[nH]c(=O)sc4C(/C=C/c4ccccc4)C3C2=O)cc1` (centres undefined) the value was 90.8%; for `O=S(=O)(NCc1ccccc1)c1ccc(Cl)c(S(=O)(=O)NCc2ccccc2)c1`, 30.5%; for `Cc1ccc(-c2ccc(S(=O)(=O)NCC3CCCO3)cc2)cc1` (centres undefined), 26.6%.
Same read-out and setting: for `CCc1ccc(OCCNC(=O)c2ccccc2SCc2ccc(F)cc2)cc1` the value was 47.9%; for `O=C(Cn1cnc2c(nnn2Cc2ccccc2)c1=O)N1CCCc2ccccc21`, 33.2%.
Turning to `O=C(Cn1cnc2c(nnn2Cc2ccccc2)c1=O)c1ccc(Cl)cc1`, the inhibition is 40.6%.
Same read-out and setting: for `Cc1csc(NC(=O)CSc2ccc(-c3ccccc3)nn2)n1` the value was 19.7%; for `O=C(O)CCn1c(SCc2cccc3ccccc23)nc2ccccc21`, 80.5%; for `CCOc1ccc(Nc2n[nH]c(=S)s2)cc1`, 67.4%.
Still for that read-out and setting: for `O=C(NCC1CCCN(C(=O)c2cccnc2)C1)c1ccc(-c2ccccc2)cc1` (centres undefined) the value was 40.3%; for `O=C(Cn1cnc2c(nnn2Cc2ccc(F)cc2)c1=O)N1CCCc2ccccc21`, 27.7%; for `CCCn1c(N)c(C(=O)CSc2nnc(Cc3ccccc3)o2)c(=O)n(C)c1=O`, 28.3%.
On the same count and under the same terms, for `CC(C)c1onc(C(=O)N2CCN(Cc3ccccc3)CC2)c1[N+](=O)[O-]` the value was 15.5%; for `O=C(Nc1ccc(S(=O)(=O)NCc2ccccc2)cc1)c1ccccc1[N+](=O)[O-]`, 31.2%.
As for `Cc1ccc(Nc2nnc(SCC(=O)c3cc4ccccc4o3)s2)cc1C`, the inhibition was determined as 53.4%.

A further assay concerns the target Solute carrier family 12 member 5 (Homo sapiens) (UniProt Q9H2X9). The description is as above. To be noted: KCC2-expressing cells.
With `Cc1ccc(NC(=O)c2ccccc2NS(=O)(=O)c2ccc(Cl)s2)cc1`, the result was inactive.
Still for that read-out and setting: for `CCc1ccc(OCCNC(=O)c2ccccc2SCc2ccc(F)cc2)cc1` the value was “inactive”; for `CCOc1ccc(Nc2n[nH]c(=S)s2)cc1`, “inactive”.
The same measure, in the same setting: for `O=C(NCC1CCCN(C(=O)c2cccnc2)C1)c1ccc(-c2ccccc2)cc1` (centres undefined) the value was “inactive”.

As a reminder, the inhibition is the change of the read-out against control, counted positive when it falls.
